Assay results reported in PubChem BioAssay (NCI).
About 79,000 compounds went through this panel and 15% of them were active in at least one assay; those are over-represented in the sample as a whole. Calls of active or inactive are those of the source. Rule as the data show it: active = growth inhibition above about 70%; inactive = the rest.

Experiments:
[1] = NCI Yeast Anticancer Drug Screen. Data for the rad52 strain (AID 147);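 also: 0% = growth of vehicle-treated control cultures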; details: S. cerevisiae rad52 mutant growth inhibition, stronger effect = higher value
Method in brief: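 Inhibition of yeast growth, referenced to vehicle controls, was the measured output for a strain with defective DNA damage repair.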

[2] = NCI Yeast Anticancer Drug Screen. Data for the wt1 strain (AID 149);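 also: 0% = growth of vehicle-treated wt1 cultures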; details: S. cerevisiae wt1 strain (SPY 50644) growth inhibition, stronger effect = higher value
Method in brief: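 Vehicle-normalised growth inhibition; strain wt1; compound exposure.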

[3] = NCI Yeast Anticancer Drug Screen. Data for the rad50EPP+ strain (AID 151);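 also: 0% = growth of vehicle-treated control cultures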; details: S. cerevisiae rad50 mutant strain, stronger effect = higher value
Method in brief: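 Genetically defined yeast (rad50EPP+, DNA damage repair alteration) is grown with compound, and inhibition of growth is expressed relative to vehicle-treated controls.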

[4] = NCI Yeast Anticancer Drug Screen. Data for the mgt1 strain (AID 153); details: S. cerevisiae mgt1 mutant growth inhibition, stronger effect = higher value
Method in brief: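 In the mgt1 strain, test compounds were added and growth inhibition was determined relative to vehicle-treated controls.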

[5] = NCI Yeast Anticancer Drug Screen. Data for the rad50 strain (AID 155);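 also: 0% = growth of vehicle-only cultures of the same strain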; details: S. cerevisiae rad50 strain growth inhibition, stronger effect = higher value
Method in brief: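 A DNA repair-deficient yeast mutant serves as the test organism; compound-induced growth inhibition is calculated against vehicle-treated cells.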

[6] = NCI Yeast Anticancer Drug Screen. Data for the mec2-1 strain (AID 157); details: S. cerevisiae mec2-1 strain, stronger effect = higher value
Method in brief: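 Each compound was tested on mec2-1 yeast, a strain altered in DNA damage repair or cell cycle control. Growth inhibition is reported relative to vehicle.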

[7] = NCI Yeast Anticancer Drug Screen. Data for the rad14 strain (AID 159);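 also: 0% = growth of vehicle-treated control cultures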; details: S. cerevisiae rad14 strain growth inhibition, stronger effect = higher value
Method in brief: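 Vehicle-treated cultures served as the baseline for growth inhibition of a DNA repair-mutant yeast strain exposed to each compound.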

[8] = NCI Yeast Anticancer Drug Screen. Data for the sgs1 mgt1 strain (AID 161);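 also: 0% = growth of cultures given vehicle only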; details: S. cerevisiae sgs1 mgt1 strain, stronger effect = higher value
Method in brief: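 Mutant yeast exposed to compound; growth scored against vehicle-only wells.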

[9] = NCI Yeast Anticancer Drug Screen. Data for the CLN2oe strain (AID 163);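 also: 0% = growth of vehicle-only control cultures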; details: S. cerevisiae CLN2oe strain, stronger effect = higher value
Method in brief: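 First, the altered yeast strain was treated with each compound; second, its growth was measured; finally, inhibition was derived by comparison with vehicle controls.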

[10] = NCI Yeast Anticancer Drug Screen. Data for the cln2 rad14 strain (AID 165);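 also: 0% = growth equal to vehicle treated cultures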; details: S. cerevisiae cln2 rad14 strain, stronger effect = higher value
Method in brief: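 Test compounds were added to cln2 rad14 yeast cultures; inhibition of growth was then determined by comparison with vehicle treatment.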

[11] = NCI Yeast Anticancer Drug Screen. Data for the bub3 strain (AID 167); details: S. cerevisiae bub3 mutant strain, stronger effect = higher value
Method in brief: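 Inhibition values come from growth of compound-treated mutant yeast normalised to vehicle-treated controls.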

[12] = NCI Yeast Anticancer Drug Screen. Data for the wt2 strain (AID 169);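 also: 0% = growth of vehicle-treated yeast cultures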; details: S. cerevisiae wt2 strain growth inhibition, stronger effect = higher value
Method in brief: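 The panel's yeast strains carry defined changes in DNA repair or cell cycle genes. Each strain is grown with compound, and growth loss is scored relative to vehicle.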

[13] = NCI Yeast Anticancer Drug Screen. Data for the mlh1 strain (AID 171);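 also: 0% = growth of vehicle-treated control cultures of the same strain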; details: S. cerevisiae mlh1 strain growth inhibition, stronger effect = higher value
Method in brief: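 Inhibition values reflect reduced yeast growth in the presence of compound, referenced to vehicle controls, using a strain chosen for its alteration in DNA repair or cell cycle control.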

[14] = NCI Yeast Anticancer Drug Screen. Data for the sgs1 strain (AID 173);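 also: 0% = growth of vehicle-only control cultures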; details: S. cerevisiae sgs1 mutant, stronger effect = higher value
Method in brief: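 Vehicle-treated cultures served as reference for growth inhibition of a yeast strain altered in DNA damage repair or cell cycle control after compound exposure.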

[15] = NCI Yeast Anticancer Drug Screen. Data for the mlh1 rad18 strain (AID 175); details: S. cerevisiae mlh1 rad18 strain growth inhibition, stronger effect = higher value
Method in brief: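 Inhibition values reflect reduced growth of mutant yeast versus vehicle-treated controls following compound exposure; the mutations affect DNA damage repair.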

[16] = NCI Yeast Anticancer Drug Screen. Data for the rad18 strain (AID 177); details: S. cerevisiae rad18 mutant growth inhibition, stronger effect = higher value
Method in brief: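 Steps: expose repair-mutant yeast to compound; measure growth; express as inhibition relative to vehicle control.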

[17] = at 5.0 µM (retest, dose inferred, filed as 0.5)
[18] = at 50.0 µM (retest, dose inferred, filed as 5.0)

Measured: growth inhibition

O=Nc1cccnc1N=O
active: [1]; at 11.0 µM 86% | [1]; at 33.0 µM 98% | [1]; at 100.0 µM 98% | [2]; at 33.0 µM 99% | [2]; at 100.0 µM 99% | [3]; at 33.0 µM 97% | [3]; at 100.0 µM 98% | [4]; at 11.0 µM 79% | [4]; at 33.0 µM 99% | [4]; at 100.0 µM 99% | [5]; at 33.0 µM 98% | [5]; [18] 99% | [5]; at 50.0 µM 99.5% | [5]; at 100.0 µM 98% | [6]; at 11.0 µM 90% | [6]; at 33.0 µM 99% | [6]; [18] 99% | [6]; at 50.0 µM 99.4% | [6]; at 100.0 µM 99% | [7]; at 11.0 µM 99% | [7]; at 33.0 µM 99% | [7]; at 100.0 µM 99% | [8]; [17] 81% | [8]; [18] 99% | [8]; at 50.0 µM 99.3% | [9]; at 33.0 µM 99% | [9]; at 100.0 µM 98% | [10]; [18] 99% | [10]; at 50.0 µM 99.3% | [11]; [17] 76% | [11]; at 11.0 µM 86% | [11]; at 33.0 µM 98% | [11]; [18] 99% | [11]; at 50.0 µM 99.5% | [11]; at 100.0 µM 98% | [12]; at 33.0 µM 99% | [12]; at 100.0 µM 99% | [13]; at 11.0 µM 83% | [13]; at 33.0 µM 98% | [13]; at 100.0 µM 99% | [14]; at 11.0 µM 97% | [14]; at 33.0 µM 99% | [14]; at 100.0 µM 99% | [15]; [17] 94% | [15]; [18] 99% | [15]; at 50.0 µM 99.6% | [16]; at 3.7 µM 86% | [16]; at 11.0 µM 94% | [16]; at 33.0 µM 98% | [16]; at 100.0 µM 98%
inactive: [1]; at 1.2 µM 10% | [1]; at 3.7 µM 31% | [2]; at 1.2 µM 2% | [2]; at 3.7 µM 10% | [2]; at 11.0 µM 37% | [3]; at 1.2 µM -33% | [3]; at 3.7 µM 14% | [3]; at 11.0 µM 64% | [4]; at 1.2 µM 5% | [4]; at 3.7 µM 25% | [5]; at 1.2 µM 7% | [5]; at 3.7 µM 21% | [5]; [17] 66% | [5]; at 11.0 µM 52% | [6]; at 1.2 µM 7% | [6]; at 3.7 µM 28% | [6]; [17] 27% | [7]; at 1.2 µM 11% | [7]; at 3.7 µM 36% | [9]; at 1.2 µM 5% | [9]; at 3.7 µM 13% | [9]; at 11.0 µM 34% | [10]; [17] 19% | [11]; at 1.2 µM 9% | [11]; at 3.7 µM 31% | [12]; at 1.2 µM 2% | [12]; at 3.7 µM 16% | [12]; at 11.0 µM 59% | [13]; at 1.2 µM 5% | [13]; at 3.7 µM 21% | [14]; at 1.2 µM 18% | [14]; at 3.7 µM 63% | [16]; at 1.2 µM 35%
